The whole screen tested about 310,000 compounds, of which about 14,000 (4.5%) showed an effect of 50% or more. The effect is printed as a negative number. The entries come from a sample that favours strong results as a whole.
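Further: peak tail current of the secondary pulse compared with the same well before compound.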

In this assay the target is human ether-à-go-go-related gene (hERG) potassium channel (human, UniProt Q12809). Briefly: primary screen, population patch clamp on CHO cells stably expressing hERG; higher = less effect of the substance.
human ether-à-go-go-related gene (hERG) potassium channel, sequence (Q12809 whole entry, looked up): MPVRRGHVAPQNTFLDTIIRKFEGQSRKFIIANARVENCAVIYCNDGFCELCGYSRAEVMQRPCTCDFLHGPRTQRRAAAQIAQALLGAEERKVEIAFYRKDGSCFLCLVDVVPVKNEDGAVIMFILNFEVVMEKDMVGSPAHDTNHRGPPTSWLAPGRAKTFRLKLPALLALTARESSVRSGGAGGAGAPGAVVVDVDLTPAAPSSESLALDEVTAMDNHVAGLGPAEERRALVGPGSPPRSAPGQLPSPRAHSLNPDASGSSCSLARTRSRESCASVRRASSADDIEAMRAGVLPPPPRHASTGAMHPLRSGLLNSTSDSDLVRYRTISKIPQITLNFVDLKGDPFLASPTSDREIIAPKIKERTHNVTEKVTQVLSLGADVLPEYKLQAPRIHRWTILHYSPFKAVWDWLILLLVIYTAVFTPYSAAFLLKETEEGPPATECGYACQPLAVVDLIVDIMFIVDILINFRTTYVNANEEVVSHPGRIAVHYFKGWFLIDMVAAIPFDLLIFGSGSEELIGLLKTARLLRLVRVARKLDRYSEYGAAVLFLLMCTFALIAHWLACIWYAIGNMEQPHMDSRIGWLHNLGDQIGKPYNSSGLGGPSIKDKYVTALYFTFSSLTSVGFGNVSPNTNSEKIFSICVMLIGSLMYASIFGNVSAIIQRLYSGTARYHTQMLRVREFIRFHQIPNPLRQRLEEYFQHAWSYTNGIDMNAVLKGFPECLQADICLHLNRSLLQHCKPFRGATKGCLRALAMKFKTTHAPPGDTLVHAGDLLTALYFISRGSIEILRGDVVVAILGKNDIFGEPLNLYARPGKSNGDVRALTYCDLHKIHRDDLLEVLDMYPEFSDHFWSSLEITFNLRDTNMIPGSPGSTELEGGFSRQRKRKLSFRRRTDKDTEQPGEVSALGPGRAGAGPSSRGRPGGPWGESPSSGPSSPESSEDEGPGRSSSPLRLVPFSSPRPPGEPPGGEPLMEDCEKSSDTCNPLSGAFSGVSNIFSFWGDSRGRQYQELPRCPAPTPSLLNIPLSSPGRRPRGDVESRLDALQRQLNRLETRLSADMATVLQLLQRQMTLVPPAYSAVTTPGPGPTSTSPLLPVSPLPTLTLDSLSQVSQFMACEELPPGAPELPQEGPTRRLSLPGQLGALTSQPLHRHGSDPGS
`CCOc1ccc(-n2c(SCc3cc(=O)oc4cc(C)c(C(C)C)cc34)nnc2-c2cccnc2)cc1`: the “hERG current change (%, negative = inhibition) at 10uM” value is -37.2%.
In the case of `CCn1c(CNc2ccc(F)cc2)nnc1SCC(=O)Nc1ccccc1OC`, the “hERG current change (%, negative = inhibition) at 10uM” value is -30.2%.
As for `Cc1nn(-c2ccccn2)c2c1-c1nc(N)ncc1CC2`, the figure is 5.03%; as for `CCNC(=S)N1CCN(Cc2ccccc2)CC1.O=C(O)C(=O)O`, -59.9%; as for `Cc1ccc(OCC(=O)N2CCN(C3CCC(c4ccccc4)CC3)CC2)cc1.O=C(O)C(=O)O` (stereo not shown), -62.8%.
`CCOC(=O)CNC(=O)CSc1nnc(-c2ccncc2)n1-c1ccc(Cl)cc1`: the “hERG current change (%, negative = inhibition) at 10uM” value was -8.18%.
As for `Cc1cccc(CN2CCC(n3nccc3NC(=O)CCCc3ccccc3)CC2)n1`, the “hERG current change (%, negative = inhibition) at 10uM” value is -20.2%.
For `Cc1ccc2cc(CCNS(=O)(=O)c3ccc(F)cc3)c(=O)[nH]c2c1C`, the “hERG current change (%, negative = inhibition) at 10uM” value is given as 10.9%.
As for `Cc1cccc(CCN2C(N(C)C)=NC[C@@H]2C)c1`, the “hERG current change (%, negative = inhibition) at 10uM” value is recorded as -7.74%.
For the molecule `Cc1cccn2c(=O)c3cc(S(=O)(=O)c4ccccc4)c(=N)n(CC4CCCO4)c3nc12` (stereo not shown), the “hERG current change (%, negative = inhibition) at 10uM” value is -15.3%.
`COc1ccc(-c2oc(=O)c3cc(OC)c(OC)cc3c2C(F)(F)F)cc1`: the “hERG current change (%, negative = inhibition) at 10uM” value is 23.7%.
As for `O=[N+]([O-])c1ccc(CSc2nc3ccccc3[nH]2)cc1`, the figure is -54.2%; as for `CCOC(=O)N1CCN(CCC(=O)Nc2ccc(Br)cc2)CC1`, -33.2%; as for `CCC(=O)N1CCN(c2ccc(NC(=O)c3ccc(Br)o3)cc2)CC1`, -26.9%.
In the case of `CN(C)CCCn1c(N)c(S(=O)(=O)c2ccccc2)c2nc3ccccc3nc21`, the “hERG current change (%, negative = inhibition) at 10uM” value is -51.1%.
Consider `C=CCN(Cc1ccc(Cl)s1)C(=O)CNC(=O)CNC(=O)c1ccc(Cl)cc1Cl`, for which the “hERG current change (%, negative = inhibition) at 10uM” value was -70.6%.
Regarding `CCc1ccc(NC(=O)CN(c2ccc(OC)cc2)S(=O)(=O)c2c(C)nn(C)c2C)cc1`, the “hERG current change (%, negative = inhibition) at 10uM” value is given as -4.36%.
Consider `Cc1cccc(N=Nc2ccc(O)c3ncccc23)c1`, for which the “hERG current change (%, negative = inhibition) at 10uM” value is listed as -8.51%.
As for `O=C(CSc1nc(-c2ccccc2)cs1)N1CCN(C(=O)c2ccco2)CC1`, the “hERG current change (%, negative = inhibition) at 10uM” value is -60.6%.
Take `COc1ccc(CCNC(=O)C2CC2)cc1OC`: the “hERG current change (%, negative = inhibition) at 10uM” value is given as -18.3%.
As for `Cc1ccc(N(C(=O)C2CCC(=O)N2)C2(C(=O)NC3CCCC3)CCCCC2)cc1` (stereo not shown), the figure is 0.218%; as for `Cc1ccc(S(=O)(=O)N(CCC(=O)O)c2ccccc2)cc1`, -10.5%.
As for `Cc1cc(OC(=O)CCCNC(=O)OC(C)(C)C)c2c3c(c(=O)oc2c1)CCC3`, the figure is -9.18%; as for `Cc1cc(C(=O)NCC(=O)OCC(=O)Nc2ccc(OC(F)F)cc2)ccc1[N+](=O)[O-]`, -67.8%.
As to `O=C(O)COCC(=O)N1CCCN(c2ccc(C(F)(F)F)cn2)CC1`, the “hERG current change (%, negative = inhibition) at 10uM” value is recorded as 14.3%.
As for `O=C(O)CN1C(=O)C2C3C=CC(C2C1=O)C1C(=O)N(CC(=O)O)C(=O)C31` (stereo not shown), the figure is 21.8%; as for `Cc1ccccc1NS(=O)(=O)c1ccc2[nH]cc(C(=O)NCCCN3CCOCC3)c(=O)c2c1`, 14.5%.
Consider `COc1ccc([C@H]2CC(=O)C=C(c3cccc(Cl)c3)C2)cc1`, for which the “hERG current change (%, negative = inhibition) at 10uM” value was -11.8%.
For the molecule `CC(=O)Nc1ccc(Nc2ncnc3c2cnn3-c2cccc(C)c2)cc1`, the “hERG current change (%, negative = inhibition) at 10uM” value amounted to 10%.
To `COc1ccc(CN2CCC(CO)(Cc3ccccc3)CC2)cc1Cn1cccn1` belongs -76.5%.
`O=C(Nc1ccccc1Cl)NC1(C(=O)N2CCOCC2)CCCCC1`: the “hERG current change (%, negative = inhibition) at 10uM” value is listed as 17.5%.
On to `Cc1cc(N2CCOCC2)nc2ccc(NC(=S)NCCN(C)C)cc12`, for which the “hERG current change (%, negative = inhibition) at 10uM” value is listed as 13.7%.
As to `CCCn1nnnc1NCc1ccc(C(C)C)cc1`, the “hERG current change (%, negative = inhibition) at 10uM” value is reported as 4.94%.
For the molecule `CC(C)C(=O)N1CCN(CCN=CC2=C(O)CC(c3ccco3)CC2=O)CC1` (stereo not shown), the “hERG current change (%, negative = inhibition) at 10uM” value is given as 0.717%.
As for `CCN(CC)CCNC(=O)c1ccc(NC(=O)c2cn(-c3ccccc3)nc2-c2cccs2)cc1`, the figure is -32.7%.
To `CCn1nc(C)cc1C(=O)N1CCc2c([nH]c3ccccc23)C1c1cc(F)ccc1F` (stereo not shown) belongs -1.16%; to `Cc1ccc(NC(=O)c2ccc3c(=O)n4c(nc3c2)CCCCC4)nc1`, -60.4%.
As for `CCCn1c(=N)c(S(=O)(=O)c2ccc(F)cc2)cc2c(=O)n3ccccc3nc21`, the “hERG current change (%, negative = inhibition) at 10uM” value is given as -8.53%.
`Cc1cc(C)c(C(=O)/C=C/c2ccc(C(C)C)cc2)c(=O)[nH]1`: the “hERG current change (%, negative = inhibition) at 10uM” value is 10%.
As to `O=C(Nc1ccccc1)N1C2CCC1CC(O)(c1cccnc1)C2` (stereo not shown), the “hERG current change (%, negative = inhibition) at 10uM” value is 8.01%.
As for `Cc1ccc(S(=O)(=O)N/N=C\c2cn(CC(N)=O)c3ccccc23)cc1C`, the “hERG current change (%, negative = inhibition) at 10uM” value was 5.21%.
On to `CCCCNC(=O)/C(C#N)=c1\s/c(=C\c2ccccc2OC(F)F)c(=O)n1CCCOC`, for which the “hERG current change (%, negative = inhibition) at 10uM” value stood at 22.6%.
For the molecule `c1cc(-c2sc(-c3ccncc3)c(-c3ccncc3)c2-c2ccncc2)ccn1`, the “hERG current change (%, negative = inhibition) at 10uM” value is -66.6%.

The record behind these values is paper PMC4336329 (PLoS ONE, 2015).
